Bioassay records deposited in PubChem BioAssay by National Center for Advancing Translational Sciences (NCATS).
D1 ag = Allosteric Agonists of the Human D1 Dopamine Receptor: qHTS; D(1A) dopamine receptor (Homo sapiens), P21728; HEK293 T-REx D1 cells, calcium flux, agonist mode; activation, % at 2 µM; 1% of 360,000 active; further: 0% is about no effect
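Agonism was scored from calcium flux recorded over 180 s (1 read/s) after pintool compound addition, following a 10-cycle baseline. Cells were inducible force-coupled HEK293 TREx D1, plated overnight at 30 C and loaded with no-wash calcium dye.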
D1 potentiator = Potentiators of Human D1 Dopamine Receptor: qHTS; D(1A) dopamine receptor (Homo sapiens), P21728; HEK293 TREx D1 cells, calcium flux, dopamine EC20 potentiation; potentiation, % at 10 µM; 0.036% of 360,000 active; in the data active means potentiation above about 30%; further: 0% is about no effect
TRHR agonist = qHTS for Small Molecule Agonists and Allosteric Enhancers of Human TRH Receptor: Primary Screen for Agonists; activation, % at 2 µM; TRHR cells, calcium flux fluo-8, FDSS agonist mode; AID 493084, 2011; 0.18% of 360,000 active; Thyrotropin-releasing hormone receptor (Homo sapiens), P34981; further: 0% is about no effect
Target sequence (P34981 whole entry, looked up): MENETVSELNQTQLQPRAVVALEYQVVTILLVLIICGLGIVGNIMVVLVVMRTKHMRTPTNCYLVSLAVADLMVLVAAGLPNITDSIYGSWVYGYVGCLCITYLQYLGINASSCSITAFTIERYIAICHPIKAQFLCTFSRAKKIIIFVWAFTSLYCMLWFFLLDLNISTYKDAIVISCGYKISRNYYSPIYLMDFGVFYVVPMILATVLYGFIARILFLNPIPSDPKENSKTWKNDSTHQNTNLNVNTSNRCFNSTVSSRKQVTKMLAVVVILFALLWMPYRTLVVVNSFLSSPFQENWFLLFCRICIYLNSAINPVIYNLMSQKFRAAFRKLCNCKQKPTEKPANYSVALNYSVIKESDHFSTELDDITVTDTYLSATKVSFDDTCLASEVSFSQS
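Steps: seed TRHR cells overnight; add fluo-8 no-wash Ca dye, RT 30 min–1.5 h; record 10 s baseline; pin-transfer compounds; monitor fluorescence 1 cycle/s for the agonist window. Calcium increases flag candidate agonists.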
D1 antag = Antagonist of Human D 1 Dopamine Receptor: qHTS; D(1A) dopamine receptor (Homo sapiens), P21728; HEK293 TREx D1 cells, calcium flux, dopamine EC80; stronger effect = lower value; activity change, negative = inhibition, % at 10 µM; 3.2% of 360,000 active; AID 504652, 2011; in the data active means activity change below about -30%; further: on the % scale 0 is the no-effect control and ±100 the full control effect
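Cells carrying a force-coupled, tetracycline-inducible human D1 receptor report calcium flux. Each well gets a 10 s baseline, compound with 180 s monitoring, then an EC80 dopamine stimulus with a second 180 s kinetic read.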
TRHR PAM = qHTS for Small Molecule Agonists and Allosteric Enhancers of Human TRH Receptor: Primary Screen for Enhancers | Thyrotropin-releasing hormone receptor (Homo sapiens), P34981 | TRHR cells, fluo-8 calcium fluorescence, EC20 TRH enhancement | enhancement, % at 2 µM | 0.66% of 360,000 active | AID 493056, 2011; in the data active means enhancement above about 30%; further: 0% is about no effect
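TRHR-expressing cells loaded with fluo-8 calcium dye were read kinetically (ex 480/em 530) during compound addition, then stimulated with an EC20 of TRH (10 nM final). Enhancement of the Gq-mediated intracellular calcium response was scored.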
The depositor's hits bear a star; / = no result given; ! = not confirmed by another sample. A selection: hits, their analogues and other compounds. The true share with any hit is near 4.6%. Unless noted, no stated cut-off is given here; in the data, active means activation above about 30%; inactive means the rest.

SMILES | D1 ag | D1 potentiator | TRHR agonist | D1 antag | TRHR PAM
Cc1cc2c(s1)c1cnn(Cc3ccccc3F)c(=O)c1n2Cc1ccccc1F | 3.1 | 14.6 | 0.8 | -3.1 | -3.4
CCc1ccc(C(=O)c2cnc3ccc(F)cc3c2S(=O)(=O)c2ccccc2)cc1 | 2.4 | -6.9 | -0.5 | -42.3* | -1.1
COCCCNC(=O)C1CCN(c2nc3ccc(Cl)cc3[nH]2)CC1 | 0.2 | -2.5 | 0.1 | -7.8 | 6.5
Cc1cccc(C)c1OCC(=O)Nc1c(C)nn(C)c1C | 1.6 | -2.2 | 1.1 | 0.2 | -7.8
Cc1nn(CCCC(=O)Nc2cc(C(F)(F)F)ccc2Cl)c(=O)c2c1sc1ccccc12 | 0.9 | -0.6 | 0.5 | 2.0 | 3.6
O=C(Nc1ccc(F)cc1)OCCOc1ccc(Br)cc1 | 6.6 | 2.5 | -0.5 | -55.0* | -5.3
O=C(CCS(=O)(=O)c1cc2c(cc1Cl)NC(=O)CO2)NCc1ccc(Cl)cc1 | 0.0 | -0.7 | 0.3 | 3.9 | -4.7
Cc1ccc(S(=O)(=O)NC(C)C(=O)OCC(=O)N(C)c2ccccc2)cc1 (stereo not given) | 0.0 | -10.3 | -0.3 | -31.3* | 6.5
CCc1ccc(C(=O)NC2=NC(c3ccccc3F)CC(=O)N2)cc1 (stereo not given) | 3.4 | -1.1 | 1.6 | -17.3 | -1.8
O=C(NCc1ccc(Cl)cc1)C1CCN(S(=O)(=O)Cc2ccccc2)CC1 | 3.0 | 1.9 | 0.5 | 4.2 | 15.1
Cc1cccc(NS(=O)(=O)c2ccc(C(=O)NCC(c3ccccc3)N(C)C)cc2)c1C (stereo not given) | 48.4* | -1.9 | 2.7 | 1.4 | -5.7
Cc1ccc(S(=O)(=O)c2nc(Nc3nccs3)sc2Cl)cc1 | 1.5 | -0.5 | 0.9 | 3.9 | 30.5*
CCC(=O)N1CCc2cc(S(=O)(=O)NCCC(=O)Nc3cccc(SC)c3)ccc21 | 2.1 | -0.5 | -0.5 | -8.3 | -4.0
O=C(CN1C(=O)S/C(=C\c2ccccn2)C1=O)Nc1ccccc1 | 2.5 | -3.9 | 0.0 | -2.0 | -0.1
CC(C)CCNC(=S)Nc1ccc([N+](=O)[O-])cc1 | 34.3* | -3.1 | 3.2 | -45.6* | -10.9
COCCCn1c(Cc2csc(Nc3ccccc3)n2)nnc1SCC(N)=O | 1.5 | -1.2 | 0.0 | -35.8* | -2.7
COc1ccc(NC(=O)C2CCCN(S(=O)(=O)c3ccc4[nH]c(=O)ccc4c3)C2)cc1OC (stereo not given) | 1.8 | 0.2 | 0.0 | -6.7 | 38.9*!
COc1ccc(NC(=O)CCCN2C(=O)COc3ccc(C)cc32)cc1OC | 7.0 | -4.6 | -1.7 | -45.8* | 1.1
CCCCOc1cccc(NC(=O)c2cccc(C(=O)Nc3cccc(OCCCC)c3)c2)c1 | 4.7 | 0.3 | 2.3 | 7.7 | -9.3
O=C(Nc1ncc(Cc2ccccc2)s1)C1CCCO1 (stereo not given) | 3.0 | -0.7 | -0.7 | -11.7 | -4.7
CC(=O)Nc1cc(C(=O)O)ccc1S(=O)(=O)c1ccc(C)cc1 | 0.5 | 6.8 | 0.5 | 4.2 | 3.7
COc1ccc(/C=N/NC(=O)c2nnn(-c3nonc3N)c2-c2cccc(OC)c2)cc1 | 98.8* | 13.7 | 8.4 | 5.3 | 29.6
O=C(CCC(=O)N1CCOc2ccc(Cl)cc21)NCCCN1CCC(Cc2ccccc2)CC1 | 12.6 | -19.1 | 1.0 | -41.1* | 8.0
NC(=O)c1ccccc1NC(=S)NC(=O)CCc1ccccc1 | 3.0 | 1.2 | 0.3 | -74.3* | -0.1
CC(=O)c1c(C)n(-c2ccc(C)cc2)c2ccc(OC(=O)COc3ccccc3)cc12 | 7.0 | -4.8 | 0.2 | -2.2 | 1.3
COc1cc(OC)cc(OC(=O)c2cccc(S(=O)(=O)N3CCN(C)CC3)c2)c1 | 4.5 | -5.4 | 0.1 | -9.6 | -1.8
CCC(C(=O)NCc1ccccc1OC)n1nc(C)n2c(cc3sccc32)c1=O (stereo not given) | 1.9 | -4.5 | 0.8 | -14.6 | -8.2
